Cy5 interf NS3h – Cy5 fluorescence quenchers or enhancers, artefact control for HCV NS3 helicase inhibitor project, biochemical, ChemBridge library, Cy5 readout; hit rate 6% among 16,000; fluorescence interference ratio at 100 µM; Cy5-dT15 DNA with NS3h, fluorescence interference; actives lie on both sides; signal over control mean, under 1 quenches; AID 720488, 2013;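 active means compound fluorescence over control fluorescence at most 0.8, a quencher, or at least a set upper limit, an enhancer; inactive means ratio between 0.8 and the set upper limit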
HCV NS3h FP – HCV NS3 helicase inhibitors, primary screen, biochemical, fluorescence polarization, ChemBridge library | Hepatitis C virus NS3 helicase | NS3h Cy5-dT15 DNA binding | inhibition, % at 100 µM | hit rate 1.6% among 16,000;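 active means inhibition above the average over every tested compound plus 3 SD, cut at about 40% in these data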
* marks the source's active call; other numbers are inactive results. Only some compounds are listed: those with a hit (about 6.9% of all), similar ones and a draw of the others.

SMILES	Cy5 interf NS3h	HCV NS3h FP
COc1ccc(OC)c(NC(=O)c2cccc(C)c2)c1	0.945	-7.2
CC(C)COc1ccc2c(c1)c1c3c(nccn32)CCC1	0.762*	-3.4
O=C(/C=C/c1ccc(-c2ccccc2)o1)c1ccc(F)cc1	0.969	4.7
Cc1ccc(C)n1-c1ccc(Br)cc1C(=O)O	1.13	48.9*
CS(=O)(=O)N1CCN(Cc2ccccc2Br)CC1	0.67*	-2.5
COC(=O)CNC(=O)c1cccc([N+](=O)[O-])c1	1.09	2.5
CS(=O)(=O)N(Cc1ccc(Cl)cc1)c1ccc(C(=O)Nc2cccc(C(F)(F)F)c2)cc1	1.02	0.4
CCOc1ccccc1NC(=O)c1ccc(OC)cc1	1.25*	8.2
Cc1cc(/C=C2\C(=O)NC(=S)N(c3ccc(Br)cc3)C2=O)c(C)n1C	1.19	32.8
O=C(Nc1ccc(NC(=O)c2ccc3ccccc3c2)cc1)c1ccccc1	1	6.3
CCCCOC(=O)c1ccc(NC(C)=O)cc1	0.685*	11.4
Cc1ccc(NC(=O)C(=O)NCc2ccc3c(c2)OCO3)cc1	1.02	9.6
COc1cc(NC(=O)c2ccccc2Br)cc(OC)c1	0.95	5.6
O=C1/C(=C/C(Cl)=C/c2ccc([N+](=O)[O-])cc2)SC(=S)N1c1ccc(O)cc1	1.04	3.3
COc1ccc(N(CC(=O)Nc2cc(OC)ccc2OC)S(=O)(=O)c2ccc(OC)c(OC)c2)cc1	1.06	10.7
CCOc1ccc(NC(=O)/C=C/c2ccc(C)o2)cc1	0.998	21.2
O=C(O)CN1C(=O)c2cccc3c(Br)ccc1c23	1.05	6.8
CCN(CC)CCN1C(=O)C(O)=C(C(=O)/C=C/c2ccccc2)C1c1ccc(OC)cc1 (stereo not given)	1.22*	26.0
Cc1nc2sc3c(c2c(=O)[nH]1)CCC3	0.633*	2.2
COc1cc(/C=C2\NC(=S)NC2=O)ccc1Oc1ccc([N+](=O)[O-])cn1	0.831	12.1
CS(=O)(=O)N(CC(=O)N(Cc1ccccc1)Cc1ccccc1)c1ccc(Cl)cc1	0.68*	24.9
CC(=O)OCCCN1C(=O)c2ccc(S(=O)(=O)c3ccc4c(c3)C(=O)N(CCCOC(C)=O)C4=O)cc2C1=O	1.03	2.8
COc1cccc(-n2c(O)c(C(c3ccccn3)c3c(O)n(-c4cccc(OC)c4)c(=O)[nH]c3=O)c(=O)[nH]c2=O)c1	0.925	6.7
Cc1cc(C)c(NC(=O)c2ccccc2[N+](=O)[O-])c(C)c1	0.991	13.0
C=CCC1S/C(=N/N=C\c2ccccc2)NC1=O (stereo not given)	1.13	9.1
SMILES	Cy5 interf NS3h	HCV NS3h FP
O=C(Oc1ccc2c(=O)c(Oc3ccccc3Br)coc2c1)c1ccccc1	1	6.5
CCOC(=O)c1ccccc1NC(=O)CN(c1ccc(C)cc1)S(C)(=O)=O	0.805	42.2*
COc1ccc(N(CC(=O)NC23CC4CC(CC(C4)C2)C3)S(=O)(=O)c2ccccc2)cc1	0.872	30.8
COc1ccc(NC(=O)COc2cccc3ccccc23)cc1	0.767*	15.9
CC(=O)c1c(C)n(S(=O)(=O)c2ccccc2)c2ccc(NS(=O)(=O)c3ccccc3)cc12	1.03	14.9
O=C(NC(=S)Nc1ccc2oc(-c3cccc(I)c3)nc2c1)c1ccco1	0.993	6.3
COc1ccc(-c2nn3c(-c4ccc(OC)c(OC)c4)nnc3s2)cc1OC	1.27*	9.6
CCOc1cc(C2Nc3ccccc3C(=O)N2Cc2ccccc2)ccc1O (stereo not given)	0.962	8.0
O=C(NCCCN1CCOCC1)/C(=C/c1ccc(-c2cccc([N+](=O)[O-])c2)o1)NC(=O)c1ccccc1	0.866	5.2
O=C1NC(c2ccccc2Cl)Nc2sc3c(c21)CCCC3 (stereo not given)	0.931	9.8
CCCCOC(=O)c1ccc(NC(=O)C2CC(C)=C(C)CC2C(=O)O)cc1 (stereo not given)	0.998	3.2
N#C/C(=C\c1ccc(-c2ccccc2Cl)o1)C(=O)Nc1cccc2ncccc12	0.951	1.9
COc1ccc([N+](=O)[O-])cc1-c1ccc(/C=C2\C(=O)NC(=O)N(c3ccc(Cl)cc3)C2=O)o1	1.09	20.4
Cc1cccc(-c2cc(NC(=O)COc3ccccc3)n[nH]2)c1	1.02	15.0
N#C/C(=C/c1ccc(N2CCOCC2)cc1)c1ccc([N+](=O)[O-])cc1	1.04	3.9
COc1cc(C2C3=C(CC(C)(C)CC3=O)OC3=C2C(=O)CC(C)(C)C3)ccc1OCc1ccc([N+](=O)[O-])cc1	0.804*	9.7
Cc1ccc(C2CC(C(F)(F)F)n3ncc(C(=O)N(Cc4ccccc4)Cc4ccccc4)c3N2)cc1 (stereo not given)	0.942	8.3

Screening results deposited in PubChem BioAssay by Milwaukee Institute for Drug Discovery.
